# Assays:
# Experiment in all cases: DAPPL (digital affinity profiling via proximity ligation, sequencing); 10 mM Tris-HCl pH 7.5, 50 mM NaCl, 1 mM DTT, 4% glycerol, room temperature, 30 min; GST-TFs on glutathione beads, 16-mer random dsDNA library, 0.1% formaldehyde crosslink after washing; high values mean tight binding
# FEV = molecular target: T1, FEV (Homo sapiens, UniProt Q99581 1-238); conditions: protein: recombinant; tags: N-terminal GST; dsDNA, one strand shown
# T1 sequence: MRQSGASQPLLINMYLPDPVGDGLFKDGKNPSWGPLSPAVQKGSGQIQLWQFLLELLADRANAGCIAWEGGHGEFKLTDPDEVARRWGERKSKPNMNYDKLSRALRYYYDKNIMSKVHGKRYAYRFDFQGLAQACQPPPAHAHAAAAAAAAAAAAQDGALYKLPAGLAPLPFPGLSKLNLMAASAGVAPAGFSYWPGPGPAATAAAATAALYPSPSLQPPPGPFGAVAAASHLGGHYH
# Method in brief: (§1)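 Yeast served to express human transcription factors as GST fusions, which were then captured on glutathione beads and labelled with DNA barcodes. Pooled with a tag-only sample, they were incubated with 200 nmole of a 16-mer random double-stranded DNA library for 30 min at room temperature in Tris/NaCl/DTT/glycerol buffer, washed, crosslinked with 0.1% formaldehyde, ligated by proximity, amplified by PCR and sequenced. Dividing each hexamer's read frequency for a factor by its frequency for the tag-only sample gives the binding signal.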
# ETV5 = ETV5 (Homo sapiens, UniProt P41161 1-510); conditions: protein: recombinant; tags: N-terminal GST; dsDNA, one strand shown
# Sequence of ETV5 (P41161 whole entry): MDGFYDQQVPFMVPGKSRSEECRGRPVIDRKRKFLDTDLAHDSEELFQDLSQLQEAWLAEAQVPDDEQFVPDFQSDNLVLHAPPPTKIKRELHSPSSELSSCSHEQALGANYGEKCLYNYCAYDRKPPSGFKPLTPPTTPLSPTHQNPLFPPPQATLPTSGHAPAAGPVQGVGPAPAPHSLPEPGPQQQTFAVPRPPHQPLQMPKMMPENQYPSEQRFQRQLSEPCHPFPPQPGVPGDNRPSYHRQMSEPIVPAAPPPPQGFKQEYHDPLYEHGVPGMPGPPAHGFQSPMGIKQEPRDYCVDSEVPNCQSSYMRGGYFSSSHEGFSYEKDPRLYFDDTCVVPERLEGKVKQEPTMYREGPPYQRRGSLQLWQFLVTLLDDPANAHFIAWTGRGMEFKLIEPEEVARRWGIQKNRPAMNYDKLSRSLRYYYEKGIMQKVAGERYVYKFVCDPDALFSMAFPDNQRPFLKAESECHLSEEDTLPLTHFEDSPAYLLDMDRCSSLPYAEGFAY
# Method in brief: as §1
# HSF1 = HSF1 (Homo sapiens, UniProt Q00613 1-529); conditions: protein: recombinant; tags: N-terminal GST; chain copies: 3; dsDNA, one strand shown
# Sequence of HSF1 (Q00613 whole entry): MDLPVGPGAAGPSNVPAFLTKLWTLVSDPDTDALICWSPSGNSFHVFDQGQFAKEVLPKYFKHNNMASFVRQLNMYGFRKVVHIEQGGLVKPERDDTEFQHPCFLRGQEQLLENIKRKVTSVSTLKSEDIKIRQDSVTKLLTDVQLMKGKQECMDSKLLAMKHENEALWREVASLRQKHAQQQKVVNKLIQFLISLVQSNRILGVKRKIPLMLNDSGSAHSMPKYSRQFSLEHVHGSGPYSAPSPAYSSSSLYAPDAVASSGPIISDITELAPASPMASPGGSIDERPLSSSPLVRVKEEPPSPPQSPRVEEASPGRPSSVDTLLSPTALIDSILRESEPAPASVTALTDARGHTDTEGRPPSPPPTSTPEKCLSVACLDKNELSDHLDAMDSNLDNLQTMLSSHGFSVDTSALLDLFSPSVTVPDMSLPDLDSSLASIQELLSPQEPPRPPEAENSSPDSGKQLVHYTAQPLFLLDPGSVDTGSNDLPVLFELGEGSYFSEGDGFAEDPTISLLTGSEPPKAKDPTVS
# Method in brief: as §1
# SPIC = molecular target: T2, SPIC (Homo sapiens, UniProt Q8N5J4 1-248); conditions: protein: recombinant; tags: N-terminal GST; dsDNA, one strand shown
# T2 sequence: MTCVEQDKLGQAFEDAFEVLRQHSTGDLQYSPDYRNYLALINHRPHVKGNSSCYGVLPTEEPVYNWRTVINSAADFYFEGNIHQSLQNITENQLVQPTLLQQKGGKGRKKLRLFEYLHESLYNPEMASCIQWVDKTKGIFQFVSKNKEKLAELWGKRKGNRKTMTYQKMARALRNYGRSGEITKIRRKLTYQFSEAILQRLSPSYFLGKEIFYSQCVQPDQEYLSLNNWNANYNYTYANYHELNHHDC
# Method in brief: as §1
# ELF4 = ELF4 (Homo sapiens, UniProt Q99607 1-663); conditions: protein: recombinant; tags: N-terminal GST; dsDNA, one strand shown
# Sequence of ELF4 (Q99607 whole entry): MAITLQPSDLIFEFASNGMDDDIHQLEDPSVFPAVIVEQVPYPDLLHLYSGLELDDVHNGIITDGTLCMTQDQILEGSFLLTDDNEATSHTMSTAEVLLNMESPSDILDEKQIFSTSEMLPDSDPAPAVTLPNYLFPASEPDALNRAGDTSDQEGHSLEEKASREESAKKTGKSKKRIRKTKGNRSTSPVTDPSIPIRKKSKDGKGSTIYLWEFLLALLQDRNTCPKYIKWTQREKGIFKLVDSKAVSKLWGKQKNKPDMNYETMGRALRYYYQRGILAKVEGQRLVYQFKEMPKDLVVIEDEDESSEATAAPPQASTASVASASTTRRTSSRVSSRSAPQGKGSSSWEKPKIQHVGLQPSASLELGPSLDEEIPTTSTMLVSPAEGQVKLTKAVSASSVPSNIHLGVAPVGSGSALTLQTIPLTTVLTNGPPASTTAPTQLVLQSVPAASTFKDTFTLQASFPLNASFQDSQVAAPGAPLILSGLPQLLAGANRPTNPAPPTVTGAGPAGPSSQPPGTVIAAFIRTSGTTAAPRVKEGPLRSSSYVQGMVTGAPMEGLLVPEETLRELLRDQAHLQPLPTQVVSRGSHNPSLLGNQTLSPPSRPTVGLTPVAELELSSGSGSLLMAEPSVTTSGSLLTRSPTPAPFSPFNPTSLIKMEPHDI
# Method in brief: as §1
# ELK4 = molecular target: T3, ELK4 (Homo sapiens, UniProt P28324-2 1-405); conditions: protein: recombinant; tags: N-terminal GST; dsDNA, one strand shown
# T3 sequence: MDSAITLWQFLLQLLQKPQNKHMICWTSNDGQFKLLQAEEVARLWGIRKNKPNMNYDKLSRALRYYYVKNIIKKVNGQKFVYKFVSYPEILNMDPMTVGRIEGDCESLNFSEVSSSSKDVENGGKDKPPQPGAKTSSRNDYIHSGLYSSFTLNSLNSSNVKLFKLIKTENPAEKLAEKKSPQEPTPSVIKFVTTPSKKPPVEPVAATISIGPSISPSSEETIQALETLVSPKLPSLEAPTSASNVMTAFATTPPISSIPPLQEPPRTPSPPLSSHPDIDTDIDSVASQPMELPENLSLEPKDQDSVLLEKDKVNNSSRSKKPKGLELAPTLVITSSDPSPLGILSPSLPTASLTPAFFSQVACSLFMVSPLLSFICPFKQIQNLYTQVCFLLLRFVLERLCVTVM
# Method in brief: as §1
# ETV2 = molecular target: T4, ETV2 (Homo sapiens, UniProt O00321 1-342); conditions: protein: recombinant; tags: N-terminal GST; dsDNA, one strand shown
# T4 sequence: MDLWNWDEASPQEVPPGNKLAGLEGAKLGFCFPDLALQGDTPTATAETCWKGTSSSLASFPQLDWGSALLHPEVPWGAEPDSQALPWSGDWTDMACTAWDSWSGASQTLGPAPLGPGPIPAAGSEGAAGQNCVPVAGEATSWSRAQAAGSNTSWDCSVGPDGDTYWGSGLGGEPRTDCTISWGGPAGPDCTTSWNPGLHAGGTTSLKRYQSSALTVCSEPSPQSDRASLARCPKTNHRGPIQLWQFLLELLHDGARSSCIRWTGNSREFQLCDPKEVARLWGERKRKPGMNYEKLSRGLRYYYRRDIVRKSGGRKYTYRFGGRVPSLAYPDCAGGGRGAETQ
# Method in brief: as §1
# ELF3 = molecular target: T5, ELF3 (Homo sapiens, UniProt P78545 1-371); conditions: protein: recombinant; tags: N-terminal GST; dsDNA, one strand shown
# T5 sequence: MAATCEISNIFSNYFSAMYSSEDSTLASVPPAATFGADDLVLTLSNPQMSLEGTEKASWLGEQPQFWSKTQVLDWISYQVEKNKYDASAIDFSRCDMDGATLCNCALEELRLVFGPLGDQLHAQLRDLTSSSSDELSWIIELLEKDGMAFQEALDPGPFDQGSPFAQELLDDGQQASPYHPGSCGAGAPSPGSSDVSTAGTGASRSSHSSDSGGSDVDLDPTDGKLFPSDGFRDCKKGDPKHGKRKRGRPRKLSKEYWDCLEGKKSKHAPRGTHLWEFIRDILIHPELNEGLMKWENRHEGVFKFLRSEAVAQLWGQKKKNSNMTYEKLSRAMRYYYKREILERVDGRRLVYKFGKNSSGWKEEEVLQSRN
# Method in brief: as §1
# ETV1 = ETV1 (Homo sapiens, UniProt P50549 1-477); conditions: protein: recombinant; tags: N-terminal GST; dsDNA, one strand shown
# Sequence of ETV1 (P50549 whole entry): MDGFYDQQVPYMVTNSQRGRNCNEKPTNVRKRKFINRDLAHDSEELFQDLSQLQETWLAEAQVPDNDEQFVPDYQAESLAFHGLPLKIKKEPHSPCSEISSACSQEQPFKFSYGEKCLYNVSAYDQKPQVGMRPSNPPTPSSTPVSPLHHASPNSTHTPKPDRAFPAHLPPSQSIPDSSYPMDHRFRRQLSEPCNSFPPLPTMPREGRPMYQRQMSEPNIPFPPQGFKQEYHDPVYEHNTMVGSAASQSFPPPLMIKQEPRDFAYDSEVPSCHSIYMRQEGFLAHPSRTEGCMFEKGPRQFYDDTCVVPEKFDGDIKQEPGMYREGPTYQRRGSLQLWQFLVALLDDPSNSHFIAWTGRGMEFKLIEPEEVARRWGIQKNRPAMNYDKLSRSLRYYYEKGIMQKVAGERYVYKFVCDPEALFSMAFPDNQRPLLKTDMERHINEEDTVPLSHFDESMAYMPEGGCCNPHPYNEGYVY
# Method in brief: as §1
# ERF = molecular target: T6, ERF (Homo sapiens, UniProt P50548 1-548); conditions: protein: recombinant; tags: N-terminal GST; dsDNA, one strand shown
# T6 sequence: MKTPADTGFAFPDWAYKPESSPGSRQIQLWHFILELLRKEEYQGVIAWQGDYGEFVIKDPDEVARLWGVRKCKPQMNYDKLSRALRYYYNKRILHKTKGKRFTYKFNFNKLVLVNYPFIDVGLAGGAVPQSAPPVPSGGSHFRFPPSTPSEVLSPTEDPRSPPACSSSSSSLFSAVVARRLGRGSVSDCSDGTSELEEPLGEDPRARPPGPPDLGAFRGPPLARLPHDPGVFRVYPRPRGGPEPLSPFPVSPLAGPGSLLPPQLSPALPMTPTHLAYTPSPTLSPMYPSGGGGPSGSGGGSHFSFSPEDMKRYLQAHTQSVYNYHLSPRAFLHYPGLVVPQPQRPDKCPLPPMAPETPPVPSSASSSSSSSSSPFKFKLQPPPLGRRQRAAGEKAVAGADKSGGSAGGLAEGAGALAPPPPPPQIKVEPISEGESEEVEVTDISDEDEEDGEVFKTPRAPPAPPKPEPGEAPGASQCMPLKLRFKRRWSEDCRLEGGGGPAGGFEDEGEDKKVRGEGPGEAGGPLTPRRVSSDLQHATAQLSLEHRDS
# Method in brief: as §1
# ETV3L = molecular target: T7, ETV3L (Homo sapiens, UniProt Q6ZN32 1-361); conditions: protein: recombinant; tags: N-terminal GST; dsDNA, one strand shown
# T7 sequence: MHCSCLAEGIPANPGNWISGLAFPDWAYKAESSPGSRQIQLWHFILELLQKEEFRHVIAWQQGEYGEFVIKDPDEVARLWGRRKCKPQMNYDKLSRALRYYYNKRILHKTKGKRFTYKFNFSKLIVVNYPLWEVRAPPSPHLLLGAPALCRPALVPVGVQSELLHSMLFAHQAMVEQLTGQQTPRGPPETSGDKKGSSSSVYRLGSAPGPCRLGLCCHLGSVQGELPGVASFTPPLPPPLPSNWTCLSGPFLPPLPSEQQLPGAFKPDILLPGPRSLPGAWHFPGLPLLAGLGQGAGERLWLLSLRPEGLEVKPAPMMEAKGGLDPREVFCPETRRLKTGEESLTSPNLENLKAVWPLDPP
# Method in brief: as §1
# ETS2 = molecular target: T8, ETS2 (Homo sapiens, UniProt P15036 1-469); conditions: protein: recombinant; tags: N-terminal GST; dsDNA, one strand shown
# T8 sequence: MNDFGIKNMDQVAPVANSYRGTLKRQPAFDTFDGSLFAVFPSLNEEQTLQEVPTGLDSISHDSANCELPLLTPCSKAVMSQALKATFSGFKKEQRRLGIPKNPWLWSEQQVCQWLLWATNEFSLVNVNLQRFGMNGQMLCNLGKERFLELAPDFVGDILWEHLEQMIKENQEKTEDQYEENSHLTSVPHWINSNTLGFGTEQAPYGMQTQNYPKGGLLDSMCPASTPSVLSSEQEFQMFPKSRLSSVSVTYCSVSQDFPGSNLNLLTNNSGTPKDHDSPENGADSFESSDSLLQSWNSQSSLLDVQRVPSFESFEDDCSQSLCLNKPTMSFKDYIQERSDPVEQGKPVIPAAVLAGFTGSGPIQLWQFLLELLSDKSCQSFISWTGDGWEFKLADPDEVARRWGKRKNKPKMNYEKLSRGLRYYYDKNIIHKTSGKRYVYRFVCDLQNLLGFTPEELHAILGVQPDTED
# Method in brief: as §1
# SPDEF = molecular target: T9, SPDEF (Homo sapiens, UniProt O95238 1-335); conditions: protein: recombinant; tags: N-terminal GST; dsDNA, one strand shown
# T9 sequence: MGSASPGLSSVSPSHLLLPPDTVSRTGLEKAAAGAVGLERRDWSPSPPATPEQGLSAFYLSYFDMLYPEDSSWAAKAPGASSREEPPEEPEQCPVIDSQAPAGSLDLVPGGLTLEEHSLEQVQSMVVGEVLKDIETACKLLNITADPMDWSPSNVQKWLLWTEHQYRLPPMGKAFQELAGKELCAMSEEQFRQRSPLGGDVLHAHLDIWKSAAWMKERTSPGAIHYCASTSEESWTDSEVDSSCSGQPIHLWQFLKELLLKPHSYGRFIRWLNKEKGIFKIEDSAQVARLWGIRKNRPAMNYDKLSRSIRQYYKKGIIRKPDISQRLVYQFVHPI
# Method in brief: as §1
# ETV7 = molecular target: T10, ETV7 (Homo sapiens, UniProt Q9Y603 1-341); conditions: protein: recombinant; tags: N-terminal GST; dsDNA, one strand shown
# T10 sequence: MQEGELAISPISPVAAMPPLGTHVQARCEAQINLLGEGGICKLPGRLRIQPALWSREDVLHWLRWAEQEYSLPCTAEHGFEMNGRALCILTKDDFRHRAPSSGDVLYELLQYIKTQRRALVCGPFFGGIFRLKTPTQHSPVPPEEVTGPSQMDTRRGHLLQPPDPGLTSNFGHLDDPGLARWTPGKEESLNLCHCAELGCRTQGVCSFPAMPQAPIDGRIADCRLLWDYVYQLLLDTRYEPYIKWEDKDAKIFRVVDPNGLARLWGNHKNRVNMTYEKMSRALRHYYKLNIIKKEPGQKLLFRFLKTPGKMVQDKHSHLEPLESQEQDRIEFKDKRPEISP
# Method in brief: as §1
# ELF5 = molecular target: T11, ELF5 (Homo sapiens, UniProt Q9UKW6-2 1-255); conditions: protein: recombinant; tags: N-terminal GST; dsDNA, one strand shown
# T11 sequence: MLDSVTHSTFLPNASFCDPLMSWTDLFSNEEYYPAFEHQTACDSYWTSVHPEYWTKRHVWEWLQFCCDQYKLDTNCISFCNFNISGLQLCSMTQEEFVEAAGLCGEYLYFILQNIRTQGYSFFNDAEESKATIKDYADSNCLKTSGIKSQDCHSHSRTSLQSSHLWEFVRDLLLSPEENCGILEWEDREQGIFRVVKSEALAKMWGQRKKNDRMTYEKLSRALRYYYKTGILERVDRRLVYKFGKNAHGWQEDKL
# Method in brief: as §1
# ETV3 = molecular target: T12, ETV3 (Homo sapiens, UniProt P41162-2 1-143); conditions: protein: recombinant; tags: N-terminal GST; dsDNA, one strand shown
# T12 sequence: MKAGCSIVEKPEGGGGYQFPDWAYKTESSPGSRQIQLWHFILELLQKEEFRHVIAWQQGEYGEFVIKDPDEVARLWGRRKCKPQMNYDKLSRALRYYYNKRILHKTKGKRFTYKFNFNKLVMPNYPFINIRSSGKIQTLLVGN
# Method in brief: as §1
# ETV6 = ETV6 (Homo sapiens, UniProt P41212 1-452); conditions: protein: recombinant; tags: N-terminal GST; dsDNA, one strand shown
# Sequence of ETV6 (P41212 whole entry): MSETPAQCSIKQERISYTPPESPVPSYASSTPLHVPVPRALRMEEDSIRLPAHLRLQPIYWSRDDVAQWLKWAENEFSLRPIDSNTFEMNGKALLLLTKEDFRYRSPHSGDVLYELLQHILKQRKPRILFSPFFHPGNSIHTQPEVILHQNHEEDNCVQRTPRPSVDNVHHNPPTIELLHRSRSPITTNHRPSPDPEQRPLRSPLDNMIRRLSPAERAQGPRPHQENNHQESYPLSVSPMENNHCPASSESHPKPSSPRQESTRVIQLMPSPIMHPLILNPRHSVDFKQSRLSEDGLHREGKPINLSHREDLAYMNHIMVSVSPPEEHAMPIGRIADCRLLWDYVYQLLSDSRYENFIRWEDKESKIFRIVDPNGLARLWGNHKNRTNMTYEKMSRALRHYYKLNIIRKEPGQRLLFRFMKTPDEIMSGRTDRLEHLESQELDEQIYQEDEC
# Method in brief: as §1
Sequence,binding signal (FEV),binding signal (ETV5),binding signal (HSF1),binding signal (SPIC),binding signal (ELF4),binding signal (ELK4),binding signal (ETV2),binding signal (ELF3),binding signal (ETV1),binding signal (ERF),binding signal (ETV3L),binding signal (ETS2),binding signal (SPDEF),binding signal (ETV7),binding signal (ELF5),binding signal (ETV3),binding signal (ETV6)
TGCTAC,"1.36 fold enrichment (6-mer frequency, TF over GST control)","1.25 fold enrichment (6-mer frequency, TF over GST control)","1.03 fold enrichment (6-mer frequency, TF over GST control)","1.41 fold enrichment (6-mer frequency, TF over GST control)","1.23 fold enrichment (6-mer frequency, TF over GST control)","1.4 fold enrichment (6-mer frequency, TF over GST control)","1.24 fold enrichment (6-mer frequency, TF over GST control)","1.25 fold enrichment (6-mer frequency, TF over GST control)","1.42 fold enrichment (6-mer frequency, TF over GST control)","1.39 fold enrichment (6-mer frequency, TF over GST control)","1.3 fold enrichment (6-mer frequency, TF over GST control)","1.23 fold enrichment (6-mer frequency, TF over GST control)","1.26 fold enrichment (6-mer frequency, TF over GST control)","1.23 fold enrichment (6-mer frequency, TF over GST control)","1.17 fold enrichment (6-mer frequency, TF over GST control)","1.23 fold enrichment (6-mer frequency, TF over GST control)","1.16 fold enrichment (6-mer frequency, TF over GST control)"
AAGGAA,"1.19 fold enrichment (6-mer frequency, TF over GST control)","1.35 fold enrichment (6-mer frequency, TF over GST control)","1.17 fold enrichment (6-mer frequency, TF over GST control)","1.36 fold enrichment (6-mer frequency, TF over GST control)","1.25 fold enrichment (6-mer frequency, TF over GST control)","1.12 fold enrichment (6-mer frequency, TF over GST control)","1.31 fold enrichment (6-mer frequency, TF over GST control)","1.66 fold enrichment (6-mer frequency, TF over GST control)","1.24 fold enrichment (6-mer frequency, TF over GST control)","1.23 fold enrichment (6-mer frequency, TF over GST control)","1.3 fold enrichment (6-mer frequency, TF over GST control)","1.34 fold enrichment (6-mer frequency, TF over GST control)","1.22 fold enrichment (6-mer frequency, TF over GST control)","1.28 fold enrichment (6-mer frequency, TF over GST control)","2.15 fold enrichment (6-mer frequency, TF over GST control)","1.37 fold enrichment (6-mer frequency, TF over GST control)","1.41 fold enrichment (6-mer frequency, TF over GST control)"
